From PubChem
Most compounds without a hit are left out; they make up all but 3% or so of the library.
TrxR1 substrate – substrates of rat thioredoxin reductase 1; AID 588456; Potency, µM (series often up to 114 µM), inactives show top-dose activity change, negative = substrate turnover; purified TrxR1 substrate turnover, NADPH consumption readout; O89049; actives 0.01% (n = 390,000); further: on the % scale 0 is the no-effect control and ±100 the full control effect; nearly all actives have a fitted effect of over 50% in size
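Rat TrxR1, dispensed at 90 nM, was prereduced with 400 uM NADPH (final) for 5 min at ~22 deg C, then incubated with compound 15 min before 400 uM selenite. A first-read NADPH fluorescence drop versus no-compound background flagged substrates.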
GALK inhibitor – blocks human galactokinase activity. AID 1868. P51570. actives 0.007% (n = 270,000). Potency, µM (top dose mostly 57.5 µM), inactives show top-dose activity change, negative = inhibition, usual class: inhibitors. Purified GALK, Kinase-Glo residual ATP luminescence; further: on the % scale 0 is the no-effect control and ±100 the full control effect
Target sequence (P51570 whole entry, looked up): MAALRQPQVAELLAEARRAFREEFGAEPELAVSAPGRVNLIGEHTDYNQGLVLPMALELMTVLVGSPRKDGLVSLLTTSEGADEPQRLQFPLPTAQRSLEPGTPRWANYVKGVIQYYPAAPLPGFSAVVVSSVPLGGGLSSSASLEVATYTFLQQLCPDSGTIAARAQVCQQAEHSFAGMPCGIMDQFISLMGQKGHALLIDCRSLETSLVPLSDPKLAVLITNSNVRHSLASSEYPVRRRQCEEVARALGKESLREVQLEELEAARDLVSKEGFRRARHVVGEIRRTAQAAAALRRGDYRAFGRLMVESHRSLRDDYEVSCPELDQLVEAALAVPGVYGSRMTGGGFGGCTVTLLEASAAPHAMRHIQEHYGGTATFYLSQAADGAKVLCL
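Quantitative HTS: GALK 5 nM, ATP 35 uM, galactose 100 uM, 1 h room temperature, then luciferase-based ATP detection.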
rTrxR1 inhibitor – inhibitors of rat thioredoxin reductase 1; O89049; recombinant rTrxR1, NADPH fluorescence consumption, selenite substrate; Potency, µM (top dose mostly 114 µM), for the others: at the top dose activity change, negative = inhibition, hits mostly inhibitors; actives 1% (n = 390,000); AID 588453; further: on the % scale 0 is the no-effect control and ±100 the full control effect; nearly all actives have a fitted effect of over 65% in size
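Rat TrxR1 (90 nM in the dispensed reagent) was pre-reduced with 400 uM NADPH for 5 min at room temperature, then incubated with compound for 15 min. After 400 uM selenite was added, NADPH fluorescence (Ex 340/Em 450 nm) was followed for 8 min.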
Nrf2 inh – blocks Nrf2 signaling; actives 2.1% (n = 360,000); AID 504444; Potency, µM (titrated, usually from 46 µM), for the others: at the highest dose activity change, negative = inhibition, hits mostly inhibitors; A549 ARE-Fluc reporter, luciferase luminescence, 18-24 h; further: on the % scale 0 is the no-effect control and ±100 the full control effect; nearly all actives have a fitted effect of over 60% in size
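Nrf2 activity is the BugLite luminescence, read 15 min after reagent at room temperature, following CellTiter-Fluor cytotoxicity readout (30 min, 37C). Compound titrations were applied for 18-24 h to 5000 A549 ARE_Fluc cells/well in 5% FBS OPTI-MEM.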
Nrf2 activator – activators of Nrf2 (ARE) signaling; AREc32 ARE-luciferase reporter (MCF7-derived line), luminescence, 24 h; Potency, µM (top dose mostly 46.1 µM), inactives show top-dose activation, most hits filed as activators; actives 0.31% (n = 410,000); AID 624171; further: % of control where 0% means no effect; nearly all actives have a fitted effect of over 65% in size
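AREc32_Fluc, 1000 cells/well, OPTI-MEM + 5% FBS, o/n 37 deg C 5% CO2; 23 nL cpd by pin tool, 24 hr; Steady-Glo 30 min RT, luminescence.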
A549 viability – A549 cytotoxicity, counter-screen for Nrf2 inhibitors. actives 0.16% (n = 390,000). A549 ARE-Fluc cells, CellTiter-Fluor viability, 18-24 h. Potency, µM (top dose mostly 46 µM), for inactives: at the top dose activity change, negative = cytotoxicity, hits mostly inhibitors; further: on the % scale 0 is the no-effect control and ±100 the full control effect
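A549 ARE-Fluc cells in 5% FBS OPTI-MEM, 5000 cells/well, rested 2 h then exposed to compounds in concentration-response for 18-24 h at 37 °C. Viability by CellTiter-Fluor fluorescence (Ex 405/Em 525) after 30 min; luciferase luminescence (BugLite, 15 min, RT) read afterwards.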
The depositor's hits bear a star; u = inconclusive; x = not tested or not shown; ! = a repeat was not active; [ ] = dose if it differs, or a comment. The call rests on the fitted dose curve; in most records, active means well fitted curve in the direction sought with a large enough effect; inconclusive means small, poorly fitted or top-dose-only effect, or another doubt; inactive means no such curve, though single readings can be large; an effect the other way counts as inactive or inconclusive. Potency means the concentration at half of the fitted maximal effect.

SMILES	TrxR1 substrate	GALK inhibitor	rTrxR1 inhibitor	Nrf2 inh	Nrf2 activator	A549 viability
CN(C)c1ccc(NC2=C(Cl)C(=O)c3ccccc3C2=O)cc1	4%	x	2.8µM*	u	u	u
O=C(NCc1ccccc1)c1ccc(Cn2c(=O)c3cccn3c3cccnc32)cc1	11%	x	1%	23%	1%	6%
Cc1cccc([S+](=O)([O-])NC2CCN(C#N)CC2)c1	x	x	x	13%	x	-1%
CCN(CC)c1sc(S(=O)(=O)c2ccccc2)nc1S(=O)(=O)c1ccc(C)cc1	3%	x	14%	-23%	u	0%
COc1ccc2cc3cc(C(=O)Nc4ccc5c(c4)OCCO5)oc3nc2c1	4%	3%	1%	18µM*	2%	-25%
CCOC(=O)C1CCN(C(=O)Nc2ccc3nc(-c4ccco4)c(-c4ccco4)nc3c2)CC1	31%	-4%	3.2µM*	-10%	12%	u
Cc1ccc(NC(=O)CSc2nc(-c3cccs3)cc(C(F)(F)F)n2)cc1C	2%	x	-7%	9%	0%	-2%
COc1ccc(CC(=O)Nc2nc(C)cs2)cc1	6%[57.1 µM]	-2%	2%[57.1 µM]	8%	0%	3%
CC(=O)N1CCCc2cc(S(=O)(=O)N3CCCC(C(=O)Nc4cc(Cl)ccc4C)C3)ccc21 (centres undefined)	-6%[57.1 µM]	x	-2%[57.1 µM]	x	4%	0%
O=C(CCCN1C(=O)S/C(=C\c2ccccc2)C1=O)NNC(=O)c1ccccc1O	8%[57.1 µM]	-3%	13%[57.1 µM]	13µM*	-3%	2%
CCOc1cc(/C=C2\SC(=S)N(N3CCOCC3)C2=O)ccc1O	-1%	9%	14%	6%	0%	-5%
COc1ccc(C2=Nn3c(nnc3-c3cccc(OC)c3OC)SC2)c(OC)c1	x	x	x	-12%	x	-3%
Cc1ccc(C)c(NC2=C(c3ccc(C(F)(F)F)cc3)C(=O)c3ccccc32)c1	0%	x	14%	10%	3%	-3%
O=C(c1ccc(N2CCN(C(=O)c3ccc(F)c(F)c3)CC2)cc1)c1cccc(F)c1	18%	-8%	48%	16µM*	0%	-15%
CN(C)CC/C=C1\c2ccccc2COc2ccccc21	6%[57.1 µM]	-2%	32µM*!	8%	0%	-5%
COc1ccc(C2NC(=S)NC3=C2CCCC3=C2SCCS2)cc1 (centres undefined)	3%[57.1 µM]	9%	-5%[57.1 µM]	u	3.2µM*	-21%
CN(C(=O)C=Cc1ccco1)c1ccccc1	4%[11.4 µM]	x	-3%[11.4 µM]	8%	21%	-4%
Nc1cc(OC(=O)c2cccs2)nn1S(=O)(=O)c1ccc(F)cc1	4%	-1%	79µM*	-25%	4%	2%
CC1CCN(c2c(NCc3ccc(C(=O)N4CCN(C5CCCCC5)CC4)cc3)c(=O)c2=O)CC1	-1%	x	21%	0%	0%	0%
Cc1ccccc1/C=C1\C(=O)Nc2ccc(F)cc21	-2%	0%	11%	2.9µM*	u	u
O=C(COc1cccnc1[N+](=O)[O-])N1CCC(Cc2ccccc2)CC1	-1%	x	7%	15µM*	3%	2%
CC(C)(C)NC(=O)COC(=O)CNC(=O)C1CCCCC1	-3%	x	1%	-11%	x	-14%
N#Cc1c(N)nc(N)nc1Nc1ccc(Br)cc1	7%	x	17%	u	13µM*	-6%
COc1ccc(S(=O)(=O)Nc2ccc3c(c2)N(C(C)=O)CCC3)cc1	-9%	x	-12%	12µM*	0%	-9%
CCCCCn1c(NCc2ccccc2OC)nc2ccccc21	-7%	x	0%	u	7%	u
SMILES	TrxR1 substrate	GALK inhibitor	rTrxR1 inhibitor	Nrf2 inh	Nrf2 activator	A549 viability
COc1ccccc1NC1=C(NC(C)=O)C(=O)c2ccccc2C1=O	5%	8%	4.5µM*	-9%	-3%	1%
Cc1ccnc2ncccc12	-19%	x	u	x	x	x
Cc1cc(Cl)ccc1OCC(=O)N(Cc1ccco1)c1c(N)n(Cc2ccccc2)c(=O)[nH]c1=O	-3%	x	50µM*	-28%	0%	7%
COc1ccc(Cn2c3nc4ccccc4nc3c3c(=O)n(Cc4ccco4)c(C)nc32)cc1	x	-4%	x	x	x	x
Cc1[nH]n(-c2ccccc2)c(=O)c1/C=N\NC(=O)C1COc2ccccc2O1 (centres undefined)	-15%	-1%	-17%	16µM*	0%	-14%
O=c1ccc(N=Nc2ccccc2)ccc1O	-18%[57.1 µM]	12%	-31%[57.1 µM]	u	22%	16µM*
CCc1ccccc1NC(=O)CNC(=O)c1ccc(S(=O)(=O)NCc2ccco2)cc1	x	x	x	x	0%	x
COc1cc(OC)c(C(=O)O/N=C(\N)c2ccc(C)cc2)cc1OC	6%	x	8%	u	4%	-4%
O=[N+]([O-])c1ccc(Sc2cc[n+]([O-])c3ccccc23)c([N+](=O)[O-])c1	-3%[57.1 µM]	-1%	u	16µM*	u	u
COc1ccccc1-c1c(C)nn2c(N3CCCCCC3)cc(C)nc12	0%	-2%	-3%	26µM*	-1%	u
CCOc1ccc(C(c2c(O)nc(SC)n(C)c2=O)c2c(O)nc(SC)n(C)c2=O)cc1	9%	0%	8.9µM*	-10%	2%	-20%
CCc1ccc(NC(=O)c2cnc(N3CCN(c4ccccn4)CC3)c3ccccc23)cc1	117%	-1%	56%[57.1 µM]	12µM*	0%	u
COc1ccc(C2CC(=O)c3cc(-c4nc(-c5cccc([N+](=O)[O-])c5)cs4)c(=O)n(-c4ccc(F)cc4)c3C2)cc1 (centres undefined)	-2%	x	16%	-6%	0%	-12%
CCOC(=O)[C@@H]1[C@H]2COc3cc(OC)ccc3[C@H]2N2C(=O)N(c3ccc(C(F)(F)F)cc3)C(=O)[C@]12C	-9%	x	13%	21µM*	0%	-23%
Clc1ccc2c(ccc[n+]2CCC2CCCCC2)c1	2%	x	11%	x	x	x
CCn1c(=O)c(C(=O)NNS(=O)(=O)c2ccc(C)cc2)c(O)c2ccccc21	7%	-1%	9%	15µM*	3%	-28%
CC(C)(C)n1ncc2c(=O)n(Cc3cccc(OC(F)(F)F)c3)cnc21	-7%	x	13%	x	x	x
COc1cccc2cc(-c3nc(-c4ccccc4)c(C)s3)c(=O)oc12	7%[0.0914 µM]	x	7%	4%	x	-4%
COC1=C/C(=C/c2c(O)c(C#N)c3ccccn23)C=CC1=O	-7%	0%	13µM*	11%	u	-5%
C/C(=N\NC(=O)c1c(Cl)c(C)nn1C)c1cccc(NC(=O)c2cccc(F)c2)c1	-7%	5%	-1%	9.2µM*	4%	0%
